Bioassay records: PubChem BioAssay, The Scripps Research Institute Molecular Screening Center
CHRM1 PAM = potentiates human M1 receptor response to acetylcholine; CHO-K1 hM1, Fluo-8 calcium fluorescence, ACh EC20; 0% = ACh EC20, 100% = maximal ACh; activation, % at 3 µM; 0.088% of 360,000 active; AID 588819; in the data active means activation above about 19%, passing the limit was not always enough
Target sequence (P11229 whole entry, looked up): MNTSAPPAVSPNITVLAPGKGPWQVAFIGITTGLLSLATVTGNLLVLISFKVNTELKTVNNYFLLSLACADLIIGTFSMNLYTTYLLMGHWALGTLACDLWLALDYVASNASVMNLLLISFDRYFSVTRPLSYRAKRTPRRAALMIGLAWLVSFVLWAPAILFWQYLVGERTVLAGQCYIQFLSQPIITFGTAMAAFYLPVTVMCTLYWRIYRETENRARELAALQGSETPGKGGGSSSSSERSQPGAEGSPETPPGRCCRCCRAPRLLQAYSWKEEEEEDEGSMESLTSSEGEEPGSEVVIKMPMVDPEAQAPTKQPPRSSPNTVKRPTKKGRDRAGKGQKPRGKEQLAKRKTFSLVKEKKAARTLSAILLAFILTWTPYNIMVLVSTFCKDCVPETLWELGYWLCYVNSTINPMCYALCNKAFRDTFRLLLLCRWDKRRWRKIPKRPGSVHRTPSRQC
M1 ag parental = nonselective activator or artifact in parental CHO-K1 cells; activation, % at 3 µM; 0.48% of 360,000 active; Fluo-8 calcium fluorescence; scaled to maximal ATP response, vehicle zero; AID 602248; in the data active means activation above about 15%;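 further: untransfected CHO-K1 host cells lacking M1 receptor as counterscreen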
CHO-K1 Ca antag = counter-screen for M1 antagonists: effect in parental CHO-K1 cells; ATP-induced calcium, Fluo-8 fluorescence; inhibition, % at 3 µM; 0.6% of 360,000 active; AID 602250;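 active means inhibition above a per-plate cutoff, the plate's mean sample inhibition plus 3 SD, cut at about 24% in these data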;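 further: 0% = DMSO plus EC80 ATP and 100% = DMSO alone without ATP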
CHO-K1 Ca PAM = M1 PAM counterscreen hit in parental CHO-K1 cells; ATP EC20, Fluo-8 calcium fluorescence; 0% at ATP EC20, 100% at ATP max; AID 602247; 0.02% of 360,000 active; activation, % at 3 µM;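 active means activation above the run cutoff, the mean activation of all test compounds plus 3 SD, cut at about 40% in these data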;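 further: peak over basal fluorescence ratio in a 140 s read after ATP addition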
CHRM1 agonist = agonists of human M1 muscarinic receptor; 0.33% of 360,000 active; activation, % at 3 µM; CHO-K1 hM1, Fluo-8 calcium fluorescence, agonist mode; 0% DMSO, 100% acetylcholine EC100; P11229; AID 588814;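 active means activation above the run's mean compound activation plus 3 SD, cut at about 16% in these data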;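 further: peak over basal fluorescence ratio within a 140 s kinetic read after compound addition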
CHRM1 antagonist = human CHRM1 antagonism; 1.3% of 360,000 active; AID 588852; CHO-K1 hM1, Fluo-8 calcium fluorescence, ACh EC80 antagonist; inhibition, % at 3 µM;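 active means percent inhibition above its own plate's cutoff, namely the mean of that plate's compound wells plus 3 SD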;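 further: peak over basal fluorescence ratio during 140 s after agonist addition; 0% = ACh EC80 plus DMSO and 100% = DMSO alone without agonist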
Active calls of the source: *. Shown are actives, neighbours in structure and some others; about 2.3% of the full set was active somewhere.

SMILES | CHRM1 PAM | M1 ag parental | CHO-K1 Ca antag | CHO-K1 Ca PAM | CHRM1 agonist | CHRM1 antagonist
CCCC(=O)Nc1ccc(C(=O)N2CCCC2)cc1 | 9.1 | -0.1 | 24.1* | -5.2 | -1.5 | -5.6
CC(C)(C)c1ccc(S(=O)(=O)N2CCC(O)(c3ccc(Cl)cc3)CC2)cc1 | -24.9 | 4.7 | -0.9 | 5.4 | -3.6 | 70.9*
CCCOP(=O)(c1ccc(N(C)C)cc1)C(Nc1ccccc1)c1ccc(C)cc1 (stereo unspecified) | 6.3 | 0.9 | -6.3 | 26.0 | -4.8 | -14.7
Cc1ccc(S(=O)(=O)N(CC(=O)N/N=C/c2cccc(Cl)c2)c2cccc3cccnc23)cc1 | -5.1 | 0.2 | 24.0* | -9.7 | -3.4 | -2.8
CCOC(=O)c1oc2ccc(CNC3CCCCC3)c(Cl)c2c1C | -36.2 | 1.1 | -2.0 | -0.2 | -11.5 | 75.8*
COCCNC(=O)C1CCCN(C(=O)c2cc(-c3cccs3)oc2C)CC1 (stereo unspecified) | 3.0 | 0.4 | -10.7 | 17.5 | -3.5 | -11.3
O=C(NCc1cccnc1)c1cc(C2CCCN(S(=O)(=O)c3cccs3)C2)on1 (stereo unspecified) | 3.1 | 0.6 | -12.8 | -0.6 | -9.4 | -8.8
N#CCCn1c(SCC(=O)N2CCN(S(=O)(=O)c3ccccc3)CC2)nc2ccccc21 | -21.5 | 1.2 | 0.0 | 9.2 | -6.0 | 64.1*
Cc1ccc(C2(C)NC(=O)N(CC(=O)Nc3cccnc3Cl)C2=O)cc1 (stereo unspecified) | 9.1 | 2.2 | -10.8 | 16.9 | 1.6 | 0.0
COC(=O)c1[nH]c2c(c1C)C(=O)CC(c1ccc(OC)c(OC)c1)C2 (stereo unspecified) | -1.4 | 23.2* | 11.1 | -6.0 | 3.1 | 1.7
CCN1CCN(c2ccc(NC(=O)c3cccc(OCc4ccccc4)c3)cc2)CC1 | -21.1 | 1.1 | -0.9 | 16.7 | -4.2 | 81.1*
CCCCNC(=O)C1CCN(Cc2ccc(OCc3ccccc3)c(OC)c2)CC1 | 9.1 | -0.1 | -5.4 | 5.5 | -9.5 | -3.9
CC1C(=O)N2CCCc3cc(NC(=O)C(=O)NCCN4CCOCC4)cc1c32 (stereo unspecified) | -13.8 | -0.2 | 20.4 | -30.3 | -1.2 | 36.6*
COc1ccc(NC(=O)[C@@H]2O[C@H](CO)[C@H](O)[C@H](O)[C@H]2O)cc1F | 1.8 | 1.0 | -1.0 | -0.2 | -1.6 | 4.3
Cc1ccc(C)c(CN2C(=O)CSc3ccc(C(=O)NCCN4CCOCC4)cc32)c1 | 0.2 | 1.4 | -12.0 | 11.6 | -9.6 | -5.5
COc1cc(-c2coc3c(C(=O)NCc4ccc(OC)c(OC)c4)cccc23)ccc1O | -16.2 | 15.3* | -3.6 | -7.4 | 7.2 | 29.7*
CCOC(=O)C1=C[C@@H](CC)N(S(=O)(=O)c2ccc(C)cc2)[C@H]1c1ccccc1 | -16.1 | 0.0 | 11.2 | 6.7 | -6.2 | 24.0
CCOC(=O)C1CCCN(C(=O)Nc2ccccc2)C1 (stereo unspecified) | -23.0 | 0.0 | -11.3 | -3.4 | 54.4* | 10.8
O=C1CCCN1CCCNc1nc(NCc2ccccc2)nc2ccsc12 | -33.0 | 86.2* | 84.2* | -15.6 | 91.9* | 101.0*
O=C(Cc1ccccc1)Nc1ccc2oc(=O)ccc2c1 | 13.3 | -0.2 | 3.2 | -9.1 | -2.5 | -12.1
CCN1CCc2c(sc(NC(=O)Cc3ccccc3)c2C(N)=O)C1 | 2.6 | 1.3 | -11.3 | 26.3 | -9.1 | -6.8
COc1cc(/C=C2\SC(=S)N(NC(=O)c3cccc(O)c3)C2=O)ccc1O | -5.5 | 13.6 | 13.1 | -34.0 | 16.5* | 22.6
CC(C)=N/N=C(\c1cccc([N+](=O)[O-])c1)C12CN3CN(CN(C3)C1)C2 | -21.2 | 1.0 | -13.8 | 25.1 | 15.3 | 62.0*
Cc1ccc(C(=O)N(Cc2nnc(-c3ccccc3Cl)o2)C2CC2)o1 | 3.8 | 1.3 | -7.3 | 9.6 | -6.6 | -11.8
O=C(NCc1ccccc1Cl)c1csc([C@@H]2C[C@H](O)[C@@H](CO)O2)n1 | -1.8 | 0.4 | -9.4 | 9.1 | -1.7 | -0.5
COc1cc([N+](=O)[O-])cc(/C=C2/SC(=S)N(Cc3ccccc3)C2=O)c1O | -14.0 | 36.8* | 40.3* | -5.7 | 38.1* | 51.2*
C=CCN(C(=O)CNC(=O)c1ccco1)C(C(=O)NC1CCCCC1)c1ccc(OC)cc1 (stereo unspecified) | -6.8 | 0.4 | -5.6 | 9.4 | -3.3 | 14.6
CCN(CC)CCNc1ccnc2cc(Cl)ccc12 | -4.4 | 0.6 | -18.4 | 8.2 | -13.9 | -4.6
CCn1nccc1NC(=O)c1csc([C@H]2C[C@H](O)[C@@H](CO)O2)n1 | -0.5 | -0.1 | 4.6 | 2.3 | -1.8 | 0.9
